Test results as given in PubChem BioAssay AID1159580 (chemical genetic matrix, 2015).
In all, about 5,500 compounds went through this assay and about 2,000 (36%) were called active. About 18% were inconclusive and are not listed. No stated cut-off is given here; in the data, active means normalized growth mostly below about 0.91 (no sharp cut-off); inconclusive means no clear call, values can overlap the other calls; inactive means mostly above about 0.92. The list shows a part of the results.

Assay: chemical genetic growth profiling, strain panel (AID 1159580);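 further: tested at 20 µM; growth read once vehicle control cultures reached saturation at 30 °C; 1 = growth at the plate median or of vehicle wells; lower values mean less growth of the strain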
Conditions: growth OD

Measured: normalized growth

CCCNC1CCc2nc(N)sc2C1 (stereo unspecified)
inactive: S. cerevisiae deletion strains, locus YAL013W, strain DEP1, active compounds read low 1.01 | S. cerevisiae deletion strains, locus YBR021W, strain FUR4, active compounds read low 1.02 | S. cerevisiae deletion strains, locus YBR229C, strain ROT2, active compounds read low 1.01 | S. cerevisiae deletion strains, locus YCL029C, strain bik1, active compounds read low 0.997 | S. cerevisiae deletion strains, locus YDL035C, strain GPR1, active compounds read low 1.02 | S. cerevisiae deletion strains, locus YDL074C, strain BRE1, active compounds read low 1.04 | S. cerevisiae deletion strains, locus YDL101C, strain DUN1, active compounds read low 1.01 | S. cerevisiae deletion strains, locus YDL134C, strain PPH21, active compounds read low 1.01 | S. cerevisiae deletion strains, locus YDL185W, strain tfp1, active compounds read low 1.01 | S. cerevisiae deletion strains, locus YDL192W, strain arf1, active compounds read low 1 | S. cerevisiae deletion strains, locus YDR101C, strain arx1, active compounds read low 0.988 | S. cerevisiae deletion strains, locus YDR150W, strain NUM1, active compounds read low 1.01 | S. cerevisiae deletion strains, locus YDR162C, strain NBP2, active compounds read low 1.01 | S. cerevisiae deletion strains, locus YDR318W, strain mcm21, active compounds read low 1 | S. cerevisiae deletion strains, locus YDR388W, active compounds read low 0.994 | S. cerevisiae deletion strains, locus YDR502C, strain sam2, active compounds read low 0.995 | S. cerevisiae deletion strains, locus YEL061C, strain CIN8, active compounds read low 1.01 | S. cerevisiae deletion strains, locus YER110C, active compounds read low 0.99 | S. cerevisiae deletion strains, locus YER155C, strain BEM2, active compounds read low 0.983 | S. cerevisiae deletion strains, locus YER167W, strain BCK2, active compounds read low 1.01 | S. cerevisiae deletion strains, locus YGL078C, strain dbp3, active compounds read low 1.01 | S. cerevisiae deletion strains, locus YGL086W, strain mad1, active compounds read low 0.994 | S. cerevisiae deletion strains, locus YGL248W, strain PDE1, active compounds read low 1.01 | S. cerevisiae deletion strains, locus YGR078C, strain PAC10, active compounds read low 1.03 | S. cerevisiae deletion strains, locus YGR135W, strain pre9, active compounds read low 1 | S. cerevisiae deletion strains, locus YGR229C, strain SMI1, active compounds read low 1.03 | S. cerevisiae deletion strains, locus YGR252W, strain gcn5, active compounds read low 1.03 | S. cerevisiae deletion strains, locus YHR030C, strain SLT2, active compounds read low 1.01 | S. cerevisiae deletion strains, locus YHR079C, strain IRE1 (second series), active compounds read low 0.995 | S. cerevisiae deletion strains, locus YHR094C, strain hxt1, active compounds read low 1 | S. cerevisiae deletion strains, locus YHR129C, strain ARP1, active compounds read low 1.01 | S. cerevisiae deletion strains, locus YHR200W, strain rpn10, active compounds read low 1 | S. cerevisiae deletion strains, locus YIL066C, strain RNR3, active compounds read low 1.02 | S. cerevisiae deletion strains, locus YIL073C, strain SPO22, active compounds read low 1.03 | S. cerevisiae deletion strains, locus YIL125W, strain kgd1, active compounds read low 1 | S. cerevisiae deletion strains, locus YIR030C, strain dcg1, active compounds read low 0.998 | S. cerevisiae deletion strains, locus YJL095W, strain BCK1, active compounds read low 1.02 | S. cerevisiae deletion strains, locus YJL134W, strain LCB3, active compounds read low 1.01 | S. cerevisiae deletion strains, locus YJL168C, strain set2, active compounds read low 1 | S. cerevisiae deletion strains, locus YJL187C, strain SWE1 (second series), active compounds read low 1.01 | S. cerevisiae deletion strains, locus YJR043C, strain POL32, active compounds read low 1 | S. cerevisiae deletion strains, locus YJR075W, strain HOC1, active compounds read low 1 | S. cerevisiae deletion strains, locus YKL009W, strain mrt4, active compounds read low 1.02 | S. cerevisiae deletion strains, locus YKL068W, active compounds read low 1.01 | S. cerevisiae deletion strains, locus YKL085W, strain MDH1 (second series), active compounds read low 1.01 | S. cerevisiae deletion strains, locus YKL085W, strain MDH1, active compounds read low 1.01 | S. cerevisiae deletion strains, locus YKL190W, strain CNB1, active compounds read low 1.02 | S. cerevisiae deletion strains, locus YKR001C, strain vps1, active compounds read low 1.01 | S. cerevisiae deletion strains, locus YLR039C, strain RIC1, active compounds read low 1.05 | S. cerevisiae deletion strains, locus YLR058C, strain SHM2, active compounds read low 1.01 | S. cerevisiae deletion strains, locus YLR102C, strain apc9, active compounds read low 0.997 | S. cerevisiae deletion strains, locus YLR262C, strain YPT6, active compounds read low 1.06 | S. cerevisiae deletion strains, locus YLR268W, strain sec22, active compounds read low 0.992 | S. cerevisiae deletion strains, locus YLR330W, strain CHS5, active compounds read low 1.01 | S. cerevisiae deletion strains, locus YLR342W, strain FKS1 (second series), active compounds read low 1.02 | S. cerevisiae deletion strains, locus YLR371W, strain rom2, active compounds read low 1 | S. cerevisiae deletion strains, locus YLR418C, strain cdc73, active compounds read low 1.01 | S. cerevisiae deletion strains, locus YML016C, strain PPZ1, active compounds read low 1 | S. cerevisiae deletion strains, locus YML032C, strain rad52, active compounds read low 0.992 | S. cerevisiae deletion strains, locus YML124C, strain tub3, active compounds read low 1 | S. cerevisiae deletion strains, locus YMR078C, strain ctf18, active compounds read low 0.999 | S. cerevisiae deletion strains, locus YMR223W, strain ubp8, active compounds read low 1.01 | S. cerevisiae deletion strains, locus YMR263W, strain SAP30, active compounds read low 1.01 | S. cerevisiae deletion strains, locus YMR307W, strain GAS1, active compounds read low 0.995 | S. cerevisiae deletion strains, locus YNL067W, strain RPL9B, active compounds read low 1.01 | S. cerevisiae deletion strains, locus YNL128W, strain TEP1, active compounds read low 1.02 | S. cerevisiae deletion strains, locus YNL153C, strain GIM3, active compounds read low 1 | S. cerevisiae deletion strains, locus YNL233W, strain BNI4, active compounds read low 1.01 | S. cerevisiae deletion strains, locus YNL250W, strain rad50, active compounds read low 0.996 | S. cerevisiae deletion strains, locus YNL271C, strain bni1, active compounds read low 0.993 | S. cerevisiae deletion strains, locus YNL298W, strain CLA4, active compounds read low 1.03 | S. cerevisiae deletion strains, locus YNL307C, strain MCK1, active compounds read low 0.995 | S. cerevisiae deletion strains, locus YNL322C, strain KRE1, active compounds read low 1.01 | S. cerevisiae deletion strains, locus YNR052C, strain pop2, active compounds read low 1 | S. cerevisiae deletion strains, locus YOL006C, strain TOP1, active compounds read low 1.03 | S. cerevisiae deletion strains, locus YOL012C, strain htz1 1.08 | S. cerevisiae deletion strains, locus YOL147C, strain pex11, active compounds read low 0.995 | S. cerevisiae deletion strains, locus YOR061W, strain CKA2, active compounds read low 1.01 | S. cerevisiae deletion strains, locus YOR069W, strain VPS5, active compounds read low 1.01 | S. cerevisiae deletion strains, locus YOR136W, strain idh2, active compounds read low 1 | S. cerevisiae deletion strains, locus YOR144C, strain elg1, active compounds read low 1.01 | S. cerevisiae deletion strains, locus YOR184W, strain ser1, active compounds read low 1.02 | S. cerevisiae deletion strains, locus YOR316C, strain cot1, active compounds read low 1 | S. cerevisiae deletion strains, locus YPL055C, strain LGE1, active compounds read low 1.06 | S. cerevisiae deletion strains, locus YPL241C, strain CIN2, active compounds read low 1.01 | S. cerevisiae deletion strains, locus YPR119W, strain clb2, active compounds read low 1.01 | S. cerevisiae deletion strains, locus YPR141C, strain kar3, active compounds read low 0.996 | S. cerevisiae deletion strains, locus YPR163C, strain tif3, active compounds read low 0.993 | S. cerevisiae deletion strains, locus YPR167C, strain met16, active compounds read low 1.01 | S. cerevisiae deletion strains, strain wtn01, active compounds read low 0.989 | S. cerevisiae strains, strain wild type, active compounds read low 1.01
